Most compounds without a hit are left out; they make up all but 14% or so of the library.
AID923: qHTS Assay for Allosteric/Competitive Inhibitors of Caspase-1: Spectroscopic Profiling in AFC Spectral Region | compound fluorescence, AFC spectral region (405/520 nm) | Potency, µM (titrated, usually from 57.5 µM), inactives show top-dose fluorescence increase, hits mostly activators | 1.1% of 75,000 active; further: potency means the concentration at half of the fitted maximal effect; 0% is about no effect
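Titrations up to 57 uM read every 20 sec for 3 min (405/520 nm) with 50 nM caspase 1 and 5 uM Ac-WEHD-AFC, pH 7.5 HEPES buffer. Fluorescence-vs-time intercept gave baseline, scaled against on-plate AFC standard.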
A350 fluor: compounds fluorescent in Alexa 350 spectral region | Compound autofluorescence, 340/450 nm, Alexa 350 dye-equivalents; stronger effect = higher value | max dye-equivalent concentration, M | 11% of 59,000 active | AID 590; in the data active means max dye-equivalent concentration above about 10 nM; inconclusive means mostly about 1.1 nM to 9.6 nM
HSD17B inhib: blocks hydroxysteroid 17-beta dehydrogenase activity; 7.6% of 75,000 active; Q99714; Potency, µM (series often up to 57.1 µM), inactives show at the top dose activity change, negative = inhibition, usual class: inhibitors; recombinant HSD17B10, NADH fluorescence kinetic;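 further: the protocol describes HADH2 (HSD17B10) and not the HSD17B4 of the title; potency means the concentration at half of the fitted maximal effect; on the % scale 0 is the no-effect control and ±100 the full control effect; nearly all actives have a fitted effect of over 70% in size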
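Enzyme plus compound, 15 min room temperature; substrate mix added (NAD+ 1 mM, beta-hydroxybutyryl-CoA 90 uM final); plates read kinetically for NADH fluorescence. HADH2 was His-tagged, E. coli-derived, 20 nM.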
CRE Fsk mod: alters forskolin-stimulated CRE reporter signaling in CHO cells; CHO CRE-bla reporter (cAMP response element driving beta-lactamase), forskolin EC10, beta-lactamase ratio; Potency, µM (series often up to 38.2 µM), inactives show at the top dose activity change, negative = inhibition, usual class: activators; 2.5% of 71,000 active; active means well fitted activation curve with a large enough effect in the signal ratio, with a control signal flat, not every such curve was filed as active; inconclusive means small, poorly fitted or top-dose-only effect, or effect the other way, or a change in a side signal; the % refers to the signal ratio; further: potency means the concentration at half of the fitted maximal effect; % of control where 0% means no effect
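CRE-bla CHO reporter cells treated with compound titration plus EC10 NKH 477 (water-soluble forskolin), incubated 3 h at 37 °C; CCF4 loading 2 h at room temperature, 460/530 nm emission ratio read, AC50 values derived for positive or negative modulators.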
4MU fluor: 4-MU region autofluorescence | 11% of 59,000 active | max dye-equivalent concentration, M | AID 589 | compound autofluorescence, 340/450 nm, 4-MU equivalents; stronger effect = higher value; in the data active means max dye-equivalent concentration above about 10 nM; inconclusive means mostly about 1.1 nM to 9.6 nM
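Compounds in 100 mM Tris, pH 8.0, sat 15 min at room temperature before fluorescence was read at 340 nm excitation/450 nm emission; a per-plate six-point 4-MU standard curve converted signals to dye-equivalent concentration at each compound concentration.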
HADH2 inhib: HADH2 (human) dehydrogenase inhibition; Potency, µM (top dose mostly 57.1 µM), without a hit: top-dose activity change, negative = inhibition, most hits filed as inhibitors; Q99714; AID 886; recombinant HADH2, NADH fluorescence, beta-hydroxybutyryl-CoA; 3.4% of 73,000 active; further: potency means the concentration at half of the fitted maximal effect; on the % scale 0 is the no-effect control and ±100 the full control effect; nearly all actives have a fitted effect of over 60% in size
Target sequence (Q99714 whole entry, looked up, one chain of several): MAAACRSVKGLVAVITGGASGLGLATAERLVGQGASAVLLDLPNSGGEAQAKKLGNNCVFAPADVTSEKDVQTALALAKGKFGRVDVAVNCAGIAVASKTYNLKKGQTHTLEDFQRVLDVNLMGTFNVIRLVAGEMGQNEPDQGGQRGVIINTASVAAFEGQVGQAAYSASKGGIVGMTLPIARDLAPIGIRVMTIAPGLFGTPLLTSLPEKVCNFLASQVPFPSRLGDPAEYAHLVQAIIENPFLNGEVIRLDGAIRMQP
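Buffer 100 mM Tris-HCl pH 9.0/0.01% Tween-20; HADH2 20 nM; NAD+ 1 mM; beta-hydroxybutyryl-CoA 90 uM (all final). 15 min cpd preincubation, RT.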
Starred values were filed as active, the others as inactive; i = inactive; ? = inconclusive; nt = no result given; ! = not confirmed by another sample; [ ] = another dose, or the depositor's remark. Unless noted, the call rests on the fitted dose curve; in most records, active means well fitted curve in the direction sought with a large enough effect; inconclusive means small, poorly fitted or top-dose-only effect, or another doubt; inactive means no such curve, though single readings can be large; an effect the other way counts as inactive or inconclusive.

SMILES	AID923	A350 fluor	HSD17B inhib	CRE Fsk mod	4MU fluor	HADH2 inhib
C1CCC(N=C(NC23CC4CC(CC(C4)C2)C3)N2CCOCC2)CC1	-1%	i	3%	-6%	i	6%
O=C(CCCSc1nc2sc3c(c2c(=O)[nH]1)CCC3)NCCO	0%	2e-08M*	-3%	-7%	1.6e-08M*	8%
CCCC(=O)Nc1ccc2oc(-c3ccncc3)nc2c1	1%	1.7e-08M*	20µM*	20%	2e-08M*	-20%
Cn1c(=O)[nH]c(=O)c2c1nc(OC(=O)c1ccccc1)n2CC(O)COc1ccccc1 (stereo unspecified)	3%	i	4%	1%	i	13%
COc1ccc(S(=O)(=O)N(CCCN2CCCC2=O)Cc2cc3cc(C)c(C)cc3[nH]c2=O)cc1	0%	2.9e-08M*	?	?	2.2e-08M*	238%
COc1ccccc1OCC(O)CO (stereo unspecified)	-3%	nt	-3%	nt	nt	nt
COc1cccc(-c2nccc(NCc3ccccc3OC)n2)c1	0%	i	-6%	16%	i	-11%
N#Cc1c(/N=C/c2ccco2)sc2c1CCC2	-2%	i	-6%	1%	i	4%
CCN1CCCC1CN(Cc1cc2cc(C)cc(C)c2[nH]c1=O)C(=O)Nc1ccccc1OC (stereo unspecified)	3%	?	-25%	?	?	-4%
N#Cc1ccc(CSc2nc(-c3cccs3)c3c(c2C(=O)O)CCCC3)cc1	0%	nt	?	nt	nt	?
C=CCN1C(=O)CN=C1Nc1cc(C)ccc1C	0%	i	5%	?	i	-2%
O=S(=O)(c1cccc(-c2cn3cccnc3n2)c1)N1CCCCCC1	0%	4.4e-07M*	25µM*	7%	6.8e-07M*	?
CCc1cccc(NC2c3ccccc3C(=O)N2c2cccnc2)c1 (stereo unspecified)	3%	nt	3%	4%	nt	1%
O=C(c1ccco1)N1CCC2(CC1)CN(c1ccccn1)C2	0%	i	32µM*	-8%	i	-1%
N#Cc1c(N)nc2c(c1-c1ccncc1)CCCCCC2	0%	8.9e-08M*	-6%	?	6.8e-08M*	1%
OCCCSCCO	2%[11.5 µM]	i	3%[11.4 µM]	15%[7.6 µM]	i	-1%[11.4 µM]
O=S(=O)(c1ccccc1)c1nc(-c2cccs2)oc1NCC1CCCO1 (stereo unspecified)	-1%	?	-10%	13%	i	-6%
CCOC(=O)SC1=N/C(=C\c2ccc(N(C)C)cc2)C(=O)S1	-1%	i	-12%	2%	i	3.2µM*
O=c1[nH]c(CN2CCN(CCO)CC2)nc2ccccc12	-3%	?	8%	-10%	?	-14%
CCN1CCCC1CNC(=O)C(NC(=O)C1CCC(C)CC1)C(C)C (stereo unspecified)	1%	i	17%	?	i	16%
Cn1c(=O)c2c(-c3ccccc3)n(Cc3ccccn3)cc2n(C)c1=O	2%	4.9e-08M*	-3%	-3%	4e-08M*	13%
O=C(c1cccc(Cl)c1Cl)N1CCN(c2ccccn2)CC1	1%	i	-12%	-2%	i	-2%
CCOC(=O)c1cccc(NC(=O)c2cccs2)c1	2%	i	-17%	1%	i	-16%
COc1ccc(OCCNC(=O)c2ccccc2OCC(=O)N2CCCCC2)cc1	2%	i	7%	15%	i	-3%
COc1ccc(C2C(C(C)=O)=C(O)C(=O)N2CCc2ccccc2)c(OC)c1 (stereo unspecified)	1%	i	-21%	-14%	i	-26%
SMILES	AID923	A350 fluor	HSD17B inhib	CRE Fsk mod	4MU fluor	HADH2 inhib
COc1ccc(OCCOCC(O)CN2CCOCC2)cc1 (stereo unspecified)	0%	1.5e-08M*	-2%	?	1.6e-08M*	-5%
CC1(C)CC(NC(=O)c2coc(=O)c(Br)c2)CC(C)(C)N1	7%	6.6e-07M*	32µM*	22%	5e-07M*	?
COc1ccc(-c2nc(C#N)c(NCC3CCCO3)o2)cc1 (stereo unspecified)	-1%	1.2e-08M*	25µM*	11%	?	32µM*
Cc1ccc(-c2c(C#N)c(N)nc3c2CCCCC3)o1	5%	7e-08M*	-18%	?	6.2e-08M*	9%
COC(=O)c1[nH]c2ccc(C)cc2c1NC(=O)C(C)N1CCN(C2CCCCC2)CC1 (stereo unspecified)	-2%	2.1e-08M*	20µM*	5%	1.6e-08M*	?
Cc1cc(-c2ccco2)n(CC(=O)O)n1	1%	1e-08M*	4%	-25%	?	1%
COc1ccc(OCCSc2ncnc3nc[nH]c23)cc1	2%	nt	12%	5%	nt	-1%
COC(=O)N1CCC2(CCCN(c3ccccn3)C2)CC1	0%	i	32µM*	6%	i	-23%
CCOC(=O)c1oc2ccccc2c1NC(=O)c1ccc(S(=O)(=O)N(C)C)cc1	0%	5.9e-08M*	32µM*	?	4.5e-08M*	46%
NC(=O)c1ccc(-c2ccc(Br)cc2)o1	1%	?	32µM*	?	i	30%
CCC(C)c1ccc2oc(-c3ccc(NC(=O)c4ncn[nH]4)cc3)nc2c1 (stereo unspecified)	-2%	6.2e-08M*	25µM*	?	5.8e-08M*	32µM*
O=C(O)C1C2C=CC3(CN(Cc4ccncc4)C(=O)C13)O2 (stereo unspecified)	0%	?	6%	-5%	i	9%
CC1(C)Cc2c(C#N)c(N3CCN(C(=O)c4ccccc4)CC3)nc(-c3ccco3)c2CS1	nt	1.6e-08M*	nt	nt	1.3e-08M*	nt
NC(=O)C1CCN(C(=O)c2cnn(-c3ccccc3)c2NC(=O)c2ccco2)CC1	-1%	nt	5%	-5%	nt	0%
COc1ccc(OC2C=CC(C#Cc3ccc(Br)cc3)OC2CO)c(C(C)(C)C)c1 (stereo unspecified)	2%[11.5 µM]	nt	-6%[11.4 µM]	nt	nt	3%[11.4 µM]
O=C(Cn1cc2c(n1)CCCC2)NC1CCN(Cc2ccccc2)CC1	3%	nt	2%	-3%	nt	4%
O=C(c1cccc(F)c1)N1CCCC(C(=O)N2CCCC2)C1 (stereo unspecified)	0%	i	15%	1%	i	-5%
O=C1Nc2ccccc2C1=Nc1ccc(-c2nnc3n2CCCCC3)cc1	3%	i	-2%	-6%	i	0%
Cc1ccc2[nH]c(=O)c(CN(CCN3CCOCC3)C(=O)Nc3ccc(F)cc3)cc2c1	1%	i	-13%	?	i	9%
O=c1oc2ccccc2cc1-c1cn2cccnc2n1	9%	4.5e-07M*	25µM*	2%	4.8e-07M*	?
CCN1CCN(c2ncnc3c2sc2nc(N4CCOCC4)c4c(c23)CCC4)CC1	1%	i	32µM*	6%	i	-21%
